In the supplement of paper PMC11732987, “Enantioselective OTUD7B fragment discovery through chemoproteomics screening and high-throughput optimisation” (Communications Chemistry, 2025):

Experiments:
Experiment in all cases: log2 ratio of Biotin-Ahx-Ub-VS probe labelling (fragment/DMSO); higher = less target engagement (more negative = stronger competition), active = hit call of the paper (q ≤ 0.05, log2 ratio ≤ -1)
Conditions in all cases: compound concentration: 200 uM; treatment time: 3 h
USP19 = target: T1, USP19 (UniProt O94966)
T1 sequence (whole entry): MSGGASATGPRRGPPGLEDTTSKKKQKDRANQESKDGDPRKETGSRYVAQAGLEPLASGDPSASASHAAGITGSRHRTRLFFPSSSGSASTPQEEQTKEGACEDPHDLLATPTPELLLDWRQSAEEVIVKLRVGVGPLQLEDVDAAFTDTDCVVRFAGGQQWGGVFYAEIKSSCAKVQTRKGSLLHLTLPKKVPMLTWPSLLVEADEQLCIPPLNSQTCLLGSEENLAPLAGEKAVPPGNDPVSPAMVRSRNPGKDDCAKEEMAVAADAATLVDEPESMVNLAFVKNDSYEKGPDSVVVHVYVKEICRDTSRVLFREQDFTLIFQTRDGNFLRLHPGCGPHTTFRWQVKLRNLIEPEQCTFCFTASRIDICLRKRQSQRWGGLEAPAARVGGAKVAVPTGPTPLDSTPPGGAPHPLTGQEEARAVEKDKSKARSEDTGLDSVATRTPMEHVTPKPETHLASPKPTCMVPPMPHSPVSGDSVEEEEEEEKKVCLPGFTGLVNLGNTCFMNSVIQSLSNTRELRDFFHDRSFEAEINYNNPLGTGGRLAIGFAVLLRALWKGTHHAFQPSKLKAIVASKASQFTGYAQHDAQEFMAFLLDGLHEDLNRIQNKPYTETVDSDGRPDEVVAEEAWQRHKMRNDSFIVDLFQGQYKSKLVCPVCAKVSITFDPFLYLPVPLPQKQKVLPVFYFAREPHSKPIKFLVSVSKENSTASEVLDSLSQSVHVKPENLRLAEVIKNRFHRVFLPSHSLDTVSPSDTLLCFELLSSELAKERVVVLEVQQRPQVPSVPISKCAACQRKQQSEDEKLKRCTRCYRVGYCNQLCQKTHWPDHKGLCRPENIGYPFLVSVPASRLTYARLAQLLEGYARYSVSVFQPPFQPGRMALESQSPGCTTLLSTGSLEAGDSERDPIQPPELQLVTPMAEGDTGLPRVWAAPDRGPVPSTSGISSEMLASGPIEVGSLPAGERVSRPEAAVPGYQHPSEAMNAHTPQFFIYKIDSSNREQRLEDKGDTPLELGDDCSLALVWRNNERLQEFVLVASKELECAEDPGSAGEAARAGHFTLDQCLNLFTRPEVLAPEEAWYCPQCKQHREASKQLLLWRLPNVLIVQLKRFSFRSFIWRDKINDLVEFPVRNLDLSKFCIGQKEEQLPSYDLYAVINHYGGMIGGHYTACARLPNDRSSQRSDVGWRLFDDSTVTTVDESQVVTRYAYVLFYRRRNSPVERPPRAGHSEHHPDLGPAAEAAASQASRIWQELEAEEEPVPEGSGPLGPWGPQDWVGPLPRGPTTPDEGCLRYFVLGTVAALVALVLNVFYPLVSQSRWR
Summary of the method: (§1)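 Labelling with Biotin-Ahx-Ub-VS (0.5 µM final, 1 h) followed a 3 h triplicate treatment of HEK293T lysate (495 µg per sample, Tris/CHAPS/IGEPAL buffer with protease inhibitors) with fragment at 200 µM or vehicle. Labelled DUBs were NeutrAvidin-enriched, digested with LysC and trypsin, and run by diaPASEF LC-MS/MS. The values, average log2 fragment/vehicle ratios by unpaired t-test, come from global-median-normalised Spectronaut label-free quantities. Proteins with ≥2 unique peptides were used.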

USP22 = target: T2, USP22 (UniProt Q9UPT9)
T2 sequence (whole entry): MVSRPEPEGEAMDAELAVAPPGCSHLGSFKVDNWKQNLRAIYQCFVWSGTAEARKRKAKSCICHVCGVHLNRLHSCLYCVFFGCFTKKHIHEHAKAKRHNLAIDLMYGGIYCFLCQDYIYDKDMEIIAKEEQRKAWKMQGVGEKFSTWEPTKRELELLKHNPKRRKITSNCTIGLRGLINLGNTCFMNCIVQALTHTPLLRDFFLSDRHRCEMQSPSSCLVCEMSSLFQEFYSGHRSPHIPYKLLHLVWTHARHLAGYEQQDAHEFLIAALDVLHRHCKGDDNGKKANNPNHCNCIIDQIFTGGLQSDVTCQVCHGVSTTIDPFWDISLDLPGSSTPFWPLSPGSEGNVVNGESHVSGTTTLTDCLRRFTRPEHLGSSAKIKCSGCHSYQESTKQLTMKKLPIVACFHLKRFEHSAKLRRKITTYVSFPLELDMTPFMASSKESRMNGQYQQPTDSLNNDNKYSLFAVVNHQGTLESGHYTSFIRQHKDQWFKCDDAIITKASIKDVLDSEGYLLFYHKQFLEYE
Summary of the method: as §1

USP24 = USP24 (UniProt Q9UPU5)
Summary of the method: as §1

USP25 = target: T3, USP25 (UniProt Q9UHP3)
T3 sequence (whole entry): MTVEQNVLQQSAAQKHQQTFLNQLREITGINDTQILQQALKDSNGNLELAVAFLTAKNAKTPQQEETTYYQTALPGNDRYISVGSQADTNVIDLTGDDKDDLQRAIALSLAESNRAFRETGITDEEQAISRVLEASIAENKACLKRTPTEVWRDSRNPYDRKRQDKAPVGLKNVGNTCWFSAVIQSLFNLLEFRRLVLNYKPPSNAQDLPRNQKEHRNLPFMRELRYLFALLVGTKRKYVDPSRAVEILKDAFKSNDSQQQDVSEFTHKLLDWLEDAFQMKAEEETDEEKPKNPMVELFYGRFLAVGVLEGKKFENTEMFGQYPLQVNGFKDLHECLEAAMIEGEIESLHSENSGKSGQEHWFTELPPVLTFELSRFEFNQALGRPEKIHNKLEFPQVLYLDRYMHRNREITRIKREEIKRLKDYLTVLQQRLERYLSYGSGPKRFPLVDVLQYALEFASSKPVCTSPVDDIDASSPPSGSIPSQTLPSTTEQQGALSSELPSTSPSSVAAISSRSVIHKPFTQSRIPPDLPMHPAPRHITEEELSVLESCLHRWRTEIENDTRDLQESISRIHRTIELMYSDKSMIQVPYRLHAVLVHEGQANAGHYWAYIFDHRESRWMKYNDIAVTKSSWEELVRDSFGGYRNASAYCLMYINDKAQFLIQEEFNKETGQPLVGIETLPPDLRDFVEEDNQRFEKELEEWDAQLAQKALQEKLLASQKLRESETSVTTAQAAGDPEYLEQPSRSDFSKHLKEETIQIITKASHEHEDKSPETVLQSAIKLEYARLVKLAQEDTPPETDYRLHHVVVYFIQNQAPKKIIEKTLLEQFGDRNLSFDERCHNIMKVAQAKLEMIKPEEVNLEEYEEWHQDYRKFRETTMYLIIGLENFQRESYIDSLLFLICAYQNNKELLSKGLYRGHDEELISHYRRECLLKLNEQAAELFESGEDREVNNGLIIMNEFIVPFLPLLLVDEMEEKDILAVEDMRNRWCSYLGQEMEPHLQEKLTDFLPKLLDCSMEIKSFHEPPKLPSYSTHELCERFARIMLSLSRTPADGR
Summary of the method: as §1

USP28 = target: T4, USP28 (UniProt Q96RU2)
T4 sequence (whole entry): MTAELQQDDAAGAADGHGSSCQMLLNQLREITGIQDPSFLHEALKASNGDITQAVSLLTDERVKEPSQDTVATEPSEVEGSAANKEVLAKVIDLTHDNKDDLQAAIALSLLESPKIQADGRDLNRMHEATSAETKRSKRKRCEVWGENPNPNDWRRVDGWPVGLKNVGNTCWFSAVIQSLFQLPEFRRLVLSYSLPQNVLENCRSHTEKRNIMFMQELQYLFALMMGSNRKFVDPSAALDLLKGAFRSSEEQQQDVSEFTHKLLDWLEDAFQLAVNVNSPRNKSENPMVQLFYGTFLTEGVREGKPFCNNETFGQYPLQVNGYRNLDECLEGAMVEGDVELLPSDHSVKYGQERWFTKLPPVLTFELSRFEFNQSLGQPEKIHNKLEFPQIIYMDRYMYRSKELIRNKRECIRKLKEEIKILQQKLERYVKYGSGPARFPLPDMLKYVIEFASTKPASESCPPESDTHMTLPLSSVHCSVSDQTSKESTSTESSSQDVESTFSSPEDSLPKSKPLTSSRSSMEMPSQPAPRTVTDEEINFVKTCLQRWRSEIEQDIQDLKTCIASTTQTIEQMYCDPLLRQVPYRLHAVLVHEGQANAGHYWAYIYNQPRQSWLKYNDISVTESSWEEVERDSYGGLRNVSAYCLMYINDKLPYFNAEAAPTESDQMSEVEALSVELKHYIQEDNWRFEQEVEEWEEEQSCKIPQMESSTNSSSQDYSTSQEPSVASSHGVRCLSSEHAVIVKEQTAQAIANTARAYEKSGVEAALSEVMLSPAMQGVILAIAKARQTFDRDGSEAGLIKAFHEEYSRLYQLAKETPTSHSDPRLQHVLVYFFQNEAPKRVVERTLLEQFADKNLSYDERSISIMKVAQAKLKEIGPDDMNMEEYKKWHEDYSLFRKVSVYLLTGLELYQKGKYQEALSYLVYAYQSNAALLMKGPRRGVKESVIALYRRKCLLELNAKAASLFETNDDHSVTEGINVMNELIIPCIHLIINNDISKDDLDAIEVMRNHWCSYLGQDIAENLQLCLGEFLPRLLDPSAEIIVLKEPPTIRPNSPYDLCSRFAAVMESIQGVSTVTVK
Summary of the method: as §1

Measured: log2 ratio of Biotin-Ahx-Ub-VS probe labelling

Sequence of USP24 (Q9UPU5 whole entry): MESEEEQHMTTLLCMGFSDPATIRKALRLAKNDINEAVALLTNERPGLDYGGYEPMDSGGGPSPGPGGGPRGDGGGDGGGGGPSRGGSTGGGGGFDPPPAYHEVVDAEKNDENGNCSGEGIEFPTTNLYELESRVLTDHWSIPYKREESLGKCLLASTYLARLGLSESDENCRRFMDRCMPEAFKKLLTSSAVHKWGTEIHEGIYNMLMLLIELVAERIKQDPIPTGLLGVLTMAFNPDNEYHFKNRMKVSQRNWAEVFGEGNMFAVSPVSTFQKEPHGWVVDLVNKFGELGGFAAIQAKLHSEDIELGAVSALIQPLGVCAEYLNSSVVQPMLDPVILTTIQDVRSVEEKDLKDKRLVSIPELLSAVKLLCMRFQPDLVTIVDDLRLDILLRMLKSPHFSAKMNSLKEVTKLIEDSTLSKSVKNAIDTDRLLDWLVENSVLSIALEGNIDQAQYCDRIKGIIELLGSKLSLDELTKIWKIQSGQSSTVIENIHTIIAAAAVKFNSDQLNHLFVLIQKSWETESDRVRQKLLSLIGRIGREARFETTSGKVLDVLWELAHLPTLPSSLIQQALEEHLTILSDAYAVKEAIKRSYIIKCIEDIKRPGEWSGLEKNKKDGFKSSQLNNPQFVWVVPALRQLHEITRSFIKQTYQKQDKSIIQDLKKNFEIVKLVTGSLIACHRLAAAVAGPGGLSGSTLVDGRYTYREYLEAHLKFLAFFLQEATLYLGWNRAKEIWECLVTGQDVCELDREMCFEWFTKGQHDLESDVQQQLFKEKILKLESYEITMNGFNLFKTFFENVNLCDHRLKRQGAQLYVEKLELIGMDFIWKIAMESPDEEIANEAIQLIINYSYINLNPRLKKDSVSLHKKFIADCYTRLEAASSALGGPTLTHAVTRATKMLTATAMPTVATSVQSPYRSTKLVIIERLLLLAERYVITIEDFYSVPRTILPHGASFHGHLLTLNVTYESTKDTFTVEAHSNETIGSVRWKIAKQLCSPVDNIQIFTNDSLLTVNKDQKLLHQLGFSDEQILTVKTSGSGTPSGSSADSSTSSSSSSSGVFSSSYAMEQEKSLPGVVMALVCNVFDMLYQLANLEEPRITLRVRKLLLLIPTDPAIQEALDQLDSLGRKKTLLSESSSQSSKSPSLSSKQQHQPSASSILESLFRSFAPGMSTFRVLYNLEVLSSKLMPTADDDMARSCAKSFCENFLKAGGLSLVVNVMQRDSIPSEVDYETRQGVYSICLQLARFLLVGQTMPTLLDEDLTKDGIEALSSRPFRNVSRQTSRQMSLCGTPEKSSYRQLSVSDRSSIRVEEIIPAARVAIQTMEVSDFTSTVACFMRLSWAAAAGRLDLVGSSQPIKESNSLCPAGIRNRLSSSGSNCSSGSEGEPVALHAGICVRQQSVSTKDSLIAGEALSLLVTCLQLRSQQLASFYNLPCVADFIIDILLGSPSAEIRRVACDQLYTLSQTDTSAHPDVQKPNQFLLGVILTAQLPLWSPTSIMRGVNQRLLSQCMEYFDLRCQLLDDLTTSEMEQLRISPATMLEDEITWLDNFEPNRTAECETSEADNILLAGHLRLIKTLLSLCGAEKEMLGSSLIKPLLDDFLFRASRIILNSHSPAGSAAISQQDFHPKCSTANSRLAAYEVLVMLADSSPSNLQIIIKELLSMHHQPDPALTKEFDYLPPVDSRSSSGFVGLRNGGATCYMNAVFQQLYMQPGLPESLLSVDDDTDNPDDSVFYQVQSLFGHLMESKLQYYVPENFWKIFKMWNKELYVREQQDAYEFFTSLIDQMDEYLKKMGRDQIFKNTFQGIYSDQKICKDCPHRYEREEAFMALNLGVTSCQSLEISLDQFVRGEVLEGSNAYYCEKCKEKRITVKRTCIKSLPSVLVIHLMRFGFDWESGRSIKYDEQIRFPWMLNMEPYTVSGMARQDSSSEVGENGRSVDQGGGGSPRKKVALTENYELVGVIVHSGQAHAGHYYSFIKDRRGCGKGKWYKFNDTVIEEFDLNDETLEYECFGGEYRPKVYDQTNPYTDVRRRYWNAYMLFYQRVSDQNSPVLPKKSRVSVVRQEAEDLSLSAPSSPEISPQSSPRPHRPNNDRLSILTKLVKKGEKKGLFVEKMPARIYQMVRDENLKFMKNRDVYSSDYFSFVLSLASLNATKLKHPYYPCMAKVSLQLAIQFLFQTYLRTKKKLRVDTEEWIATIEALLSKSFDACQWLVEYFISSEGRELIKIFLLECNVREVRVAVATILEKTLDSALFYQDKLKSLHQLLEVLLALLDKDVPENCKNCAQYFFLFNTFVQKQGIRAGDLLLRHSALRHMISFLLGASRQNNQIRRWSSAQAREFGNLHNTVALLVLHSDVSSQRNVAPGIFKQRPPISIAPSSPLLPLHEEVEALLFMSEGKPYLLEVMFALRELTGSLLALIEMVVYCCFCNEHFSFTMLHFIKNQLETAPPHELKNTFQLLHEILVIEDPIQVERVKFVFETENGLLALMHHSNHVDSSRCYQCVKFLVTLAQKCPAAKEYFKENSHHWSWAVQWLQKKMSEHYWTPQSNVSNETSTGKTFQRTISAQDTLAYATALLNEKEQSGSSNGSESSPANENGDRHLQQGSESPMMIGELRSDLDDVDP

O=C(CCl)N1CCC(OCc2ccccc2F)CC1
inactive: USP19 -0.0583 | USP22 -0.181 | USP24 -0.486 | USP25 -0.163 | USP28 -0.161
